High-throughput results: PubChem BioAssay, NMMLSC
Shown are actives, neighbours in structure and some others; about 1.7% of the full set was active somewhere.
FPRL1 binder = human FPRL1 ligands by binding competition, primary screen, cell-based, FPR counter-screen, flow cytometry | N-formyl peptide receptor 2 (Homo sapiens), P25090 | FPRL1-expressing cells, fluorescent ligand binding inhibition | inhibition, % (test concentration not listed) | hit rate 0.3% among 24,000 | AID 441, 2006;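 further: 0% = buffer alone and 100% = receptor blocker peptide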
LNCaP diff act = activators of LNCaP prostate cell differentiation, primary screen, flow cytometry side scatter. 4 d. side scatter shift, % at 10 µM. hit rate 0.56% among 24,000;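 active means side scatter shift above 30%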;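 further: androgen-responsive LNCaP prostate cancer cells in charcoal-stripped serum medium; percent of cells past a gate set so DMSO wells show 10% shift; higher shift means more granular cells and more differentiation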
FPR ligand = human FPR ligands by binding competition, primary screen, cell-based, FPRL1 counter-screen, flow cytometry; inhibition, % (no concentration beside the values); fMet-Leu-Phe receptor (Homo sapiens), P21462; AID 440, 2006; hit rate 0.74% among 24,000; FPR-expressing cells, fluorescent ligand binding;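 further: 0% = buffer wells and 100% = receptor blocker peptide wells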
Target sequence (P21462 whole entry, looked up): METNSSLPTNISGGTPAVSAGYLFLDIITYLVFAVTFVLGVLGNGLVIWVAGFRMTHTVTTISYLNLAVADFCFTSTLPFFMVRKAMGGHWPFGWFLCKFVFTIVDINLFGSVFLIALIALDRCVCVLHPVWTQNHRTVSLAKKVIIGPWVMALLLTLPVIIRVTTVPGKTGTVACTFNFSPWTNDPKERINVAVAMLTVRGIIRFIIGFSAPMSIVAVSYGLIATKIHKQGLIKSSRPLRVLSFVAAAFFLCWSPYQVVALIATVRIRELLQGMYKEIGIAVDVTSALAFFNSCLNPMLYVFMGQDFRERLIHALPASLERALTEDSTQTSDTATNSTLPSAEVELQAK
* = called active by the depositor; / = no result shown. Unless noted, no stated cut-off is given here; in the data, active means inhibition above about 30%; inconclusive means no clear call, values can overlap the other calls; inactive means below that.

SMILES	FPRL1 binder	LNCaP diff act	FPR ligand
CCCCCn1c(=N)n(CC(O)COc2ccccc2OC)c2ccccc21 (stereo unspecified)	2.2	34.0*	-2.5
Nc1cc(C(=O)O)ccc1Nc1ccccc1	-0.4	3.0	-2.1
COc1ccc(CCN2CCC(Nc3nc4ccccc4n3Cc3ccc(F)cc3)CC2)cc1	0.4	66.0*	-8.2
CCSc1nnc(NC(=O)CSc2nnc(Cc3cccn3C)n2CCc2ccccc2)s1	-2.4	12.0	33.5*
COc1ccccc1C1/C(=C(\O)c2ccc3c(c2)OCCO3)C(=O)C(=O)N1CCCN(C)C (stereo unspecified)	5.4	/	-2.3
C=CCN1C(=O)C2(/C(=C(\O)c3ccc4c(c3)OCCO4)C(=O)C(=O)N2CCCOC)c2ccccc21 (stereo unspecified)	1.9	19.0	31.6*
Cc1ccc(NC(=O)C2C(=O)N(CCO)C3(C)CC2c2ccccc2O3)cc1 (stereo unspecified)	40.2*	10.0	30.9*
COc1cccc(-c2nc(-c3ccc(NC(=O)Cc4ccccc4OC)cc3)no2)c1	-6.0	3.0	2.9
COc1ccc(-c2cc(C(F)(F)F)nc(N3CCCCCC3)n2)cc1	13.1	10.0	4.0
CC(=O)C1=C(O)C(=O)N(Cc2cccnc2)C1c1ccccc1Cl (stereo unspecified)	11.5	/	15.2
Cn1c(C(=O)NCCCN2CCOCC2)cc2c(=O)n(C)c3ccccc3c21	-0.1	13.0	9.4
COCCNC(=O)CC(NS(=O)(=O)c1ccc(NC(C)=O)cc1)C(C)C (stereo unspecified)	-1.4	31.0*	0.4
CCn1c(N)c(C(=O)NC)sc1=S	8.5	12.0	2.3
O=C1CCCC(O)=C1C(C#Cc1ccccc1)C1=C(O)CCCC1=O	4.1	13.0	46.8*
COC(=O)C1=[N+]([O-])OC(C(=O)OC)C1c1c[nH]c2ccccc12 (stereo unspecified)	76.9*	8.0	35.3*
COc1cc(-n2nc(C)c3c2OC(N)=C(C#N)C3c2ccccc2)c(Cl)c(Br)c1O (stereo unspecified)	-1.8	6.0	36.2*
CCOC(=O)c1cc(-c2nnc(-c3ccc(Oc4ccccc4)cc3)o2)c(C)nc1C	-9.3	4.0	-10.2
O=C(C1=C(O)C(=O)N(c2ncccn2)C1c1ccc(Cl)c(Cl)c1)c1ccco1 (stereo unspecified)	28.7	/	45.3*
Cn1c(C(=O)NC2CCCC2)cc2c(=O)n(C)c3ccccc3c21	-3.2	11.0	3.3
CCN(CC)CCCNc1oc(-c2cccc(Cl)c2)nc1C#N	-0.7	32.0*	3.7
COc1ccc(-c2nc(C#N)c(NCCN(C)C)o2)cc1	-2.2	16.0	-2.8
COc1ccc(NC(=O)C2C(=O)N(CCO)C3(C)CC2c2ccccc2O3)cc1 (stereo unspecified)	15.7	7.0	18.5
CC(C)CC(=O)CN1C(=O)C2(OCCO2)c2ccccc21	-1.8	9.0	2.7
COc1cccc(CNC(=O)Cn2cc3c(n2)CCCC3)c1	29.9	1.0	39.7*
O=C(C1=C(O)C(=O)N(c2ncccn2)C1c1ccc(Cl)cc1)c1ccco1 (stereo unspecified)	18.0	/	-5.7
SMILES	FPRL1 binder	LNCaP diff act	FPR ligand
COC(=O)C1=C(C)N=c2s/c(=C/c3cccs3)c(=O)n2C1c1cccs1 (stereo unspecified)	0.4	31.0*	-1.3
CCOc1ccccc1N1CCN(c2nc3ccccc3nc2C(C#N)C(=O)OC)CC1 (stereo unspecified)	-7.9	5.0	-4.3
O=C1c2ccccc2C(=O)N1Cc1nc2ccccc2c(=O)n1CCN1CCOCC1	-1.3	3.0	4.7
COc1ccc(Cl)c(NCCC(=O)O)c1	-0.5	13.0	-8.4
O=C(CCc1nc(-c2ccccc2F)no1)NC1CCN(Cc2ccccc2)CC1	-1.9	15.0	-1.2
CNc1nn(-c2cccc(Cl)c2)nc1N	90.3*	13.0	-8.6
CCN(CCCc1ccccc1)CCCc1ccccc1	1.4	7.0	53.6*
Cc1nn(-c2ccccc2)c2c1C(c1c(C)[nH]c(C#N)c1C)C(C#N)=C(N)O2 (stereo unspecified)	-11.2	10.0	3.2
COc1ccc2nc(NC(=O)C(NS(=O)(=O)c3cccs3)C(C)C)sc2c1 (stereo unspecified)	-0.5	19.0	-2.0
O=c1[nH]c2ccsc2c(=O)n1-c1ccc(F)c(Cl)c1	11.0	3.0	13.3
C=CCn1c(=N)n(CC(O)COc2ccccc2OC)c2ccccc21 (stereo unspecified)	-1.0	12.0	-5.8
Cc1oc(-c2ccc(Cl)cc2)nc1CN1CCCC(C(=O)N2CCN(C(=O)c3ccco3)CC2)C1 (stereo unspecified)	1.2	27.0	-1.1
CCCCCC#CCC#CCC#CCC#CCCCC(=O)O	-6.3	1.0	-1.0
CN(C)CCCOC(=O)CCc1ccccc1	1.4	9.0	-4.2
O=C(C1=C(O)C(=O)N(c2ncccn2)C1c1cccc(Cl)c1)c1ccco1 (stereo unspecified)	-10.6	22.0	17.4
Cc1cc(C)n(Cc2cc(C)c(Cn3nc(C)cc3C)cc2C)n1	-1.9	4.0	-0.6
CC(C)C(c1nnnn1C1CCCC1)N1CCN(C(=O)c2ccco2)CC1 (stereo unspecified)	2.4	4.0	-6.2
O=S(=O)(Nc1ccc2c(c1)OCCO2)c1cnc[nH]1	-2.5	13.0	6.0
CCOC(=O)Cc1csc(NC(=O)C2CCCN(S(=O)(=O)c3cnc[nH]3)C2)n1 (stereo unspecified)	-0.6	15.0	2.6
Cc1ccc(-c2noc(CCC(=O)NC3CCN(Cc4ccccc4)CC3)n2)cc1	-0.9	32.0*	-2.8
Cc1ccc(-c2noc(CCC(=O)NCCCN3CCN(c4ccc(F)cc4)CC3)n2)cc1	1.3	38.0*	-3.3
CC(C)c1cc(CN2CCN(CCC#N)CC2)cc(C(C)C)c1O	0.6	12.0	-3.7
COC(=O)c1ccc2c(=O)n(Cc3ccco3)c(SCC(=O)Nc3ccc(C)c(Cl)c3)nc2c1	2.4	34.0*	0.7
Cc1nn(-c2ccccc2)c2c1C(O)n1c(nc3ccccc31)S2 (stereo unspecified)	-5.0	11.0	20.6
CCOC(=O)C1=C(C)N=c2s/c(=C\c3cccn3C)c(=O)n2C1c1cccc(OC)c1OC (stereo unspecified)	-23.0	11.0	-18.3
SMILES	FPRL1 binder	LNCaP diff act	FPR ligand
CCOC(=O)N1CCC(NC(=O)CSc2cc(=O)n(C)c3ccc(Cl)cc23)CC1	0.3	10.0	-1.4
CCC(C)(C)NC(=O)C(OC(=O)c1ccco1)c1ccccc1OC (stereo unspecified)	7.7	13.0	-2.0
COc1ccccc1Cc1nc(-c2ccc(Br)o2)no1	0.3	8.0	2.3
COc1ccc(C2C(C(=O)c3ccc(C)o3)=C(O)C(=O)N2c2cc(C)on2)cc1OC (stereo unspecified)	-3.9	/	-7.6
CCOC(=O)c1[nH]nc2c1C(=O)N(Cc1ccccc1)C2=O	-3.3	5.0	4.6
O=C(Cn1cc2c(n1)CCCC2)NCc1cccc(Cl)c1	1.3	5.0	2.7
Cn1c(C(=O)NCCCN2CCN(c3ccccc3F)CC2)cc2c(=O)n(C)c3ccccc3c21	-8.0	70.0*	-2.0
O=C(CNS(=O)(=O)c1cccc2nsnc12)NCc1ccc(Cl)cc1	1.9	5.0	-7.3
